System: RPS6KA6

Kinases covered, RPS6KA6:
C[C@@H]1CCNC(=O)c2cc3ccc(C(=O)Nc4nc5ccccc5n4CCCN(C)C)cc3n21 [BI00645435]
Fc1ccc(-c2nn3ccccc3c2-c2ccncc2)cc1 [GW434756X]
Nc1nc(-c2ccccc2F)c(-c2ccnc3ccccc23)s1 [GW560459]
Nc1nc(-c2cccc(Cl)c2)c(-c2ccc3ncccc3n2)s1 [GW780159X]

Source: PMC7826789 (International Journal of Molecular Sciences, 2021)
